High-throughput results: PubChem BioAssay, The Scripps Research Institute Molecular Screening Center
MITF inh – blocks human microphthalmia-associated transcription factor | O75030 | AlphaScreen MITF homodimerization, bead proximity signal | inhibition, % at 2.6 µM | actives 0.91% (n = 650,000); in the data active = inhibition above about 50%
Target sequence (O75030 whole entry, looked up): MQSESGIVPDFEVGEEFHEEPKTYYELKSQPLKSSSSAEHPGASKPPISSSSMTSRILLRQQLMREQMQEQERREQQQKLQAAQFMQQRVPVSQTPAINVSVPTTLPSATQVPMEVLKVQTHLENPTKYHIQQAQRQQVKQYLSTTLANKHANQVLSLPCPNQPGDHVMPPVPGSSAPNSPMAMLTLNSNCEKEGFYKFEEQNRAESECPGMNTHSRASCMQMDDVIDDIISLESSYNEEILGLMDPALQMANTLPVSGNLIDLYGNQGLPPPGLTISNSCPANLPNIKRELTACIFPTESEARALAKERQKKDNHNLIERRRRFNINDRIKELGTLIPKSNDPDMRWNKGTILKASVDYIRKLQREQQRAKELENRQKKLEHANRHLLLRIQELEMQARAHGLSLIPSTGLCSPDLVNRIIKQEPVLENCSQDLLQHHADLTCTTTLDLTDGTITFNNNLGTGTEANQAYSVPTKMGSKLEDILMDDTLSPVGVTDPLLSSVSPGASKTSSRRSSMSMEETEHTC
GPR151 ag – activators of human GPR151 | Q8TDV0 | PathHunter beta-arrestin GPR151 cells, luminescence | activation, % at 11.2 µM | actives 1% (n = 650,000); in the data active = activation above about 4.9%
TEAD-YAP inh – TEAD-YAP interaction inhibition; HEK-TIYL cells, TEAD-Gal4/YAP UAS-luciferase luminescence; inhibition, % at 9.12 µM; actives 1.4% (n = 640,000); AID 1259422; in the data active = inhibition above about 32%
FBW7 act – activators of human E3 ligase FBW7; actives 0.13% (n = 650,000); AlphaScreen FBW7–phospho-cyclin E peptide binding, activator screen; normalized activity (activation), % at 26.1 µM; Q969H0; in the data active = normalized activity above about 1.9%;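 note: purified mutant Fbw7 with reduced substrate affinity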
MITF inh conf – human MITF inhibition, confirmation. shares compounds with MITF inh. AlphaScreen MITF homodimerization, biotin/His-MITF beads. inhibition, % at 2.6 µM. actives 16% (n = 4,700);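 active = inhibition above a cutoff derived from the DMSO control wells, cut at about 28% in these data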;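 note: inhibitors lower the bead chemiluminescence by keeping MITF from dimerizing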
AlphaScreen DR – optically interferes with AlphaScreen signal in dose response; AID 1259373; shares compounds with MITF inh; IC50, µM; AlphaScreen optical interference counterscreen, cell-free; actives 6% (n = 480); call rule not given here
AS interf ctr – optically interferes with AlphaScreen signal. actives 7.6% (n = 4,700). shares compounds with MITF inh. LysRS AlphaScreen counterscreen, signal interference, triplicate. inhibition, % at 2.6 µM;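 active = inhibition above a cutoff derived from the DMSO control wells, cut at about 30% in these data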
A number is an active result; – = inactive; · = no result given. A selection: hits, their analogues and other compounds. The true share with any hit is near 3.5%.

SMILES | MITF inh | GPR151 ag | TEAD-YAP inh | FBW7 act | MITF inh conf | AS interf ctr | others
COc1ccc(CN2CCN(C(=O)c3cccnc3)CC2)cc1 | 52 | – | – | – | – | –
Cc1nc(S(=O)(=O)c2ccccc2)c(SCc2ccc([N+](=O)[O-])cc2)o1 | 61.9 | – | – | – | – | 32.9
CNS(=O)(=O)c1cc(C(=O)O)cc(C)c1C | – | – | – | – | · | ·
Cc1ccc(C(=O)Nc2ccccc2NC(=O)c2ccc(C)o2)o1 | – | – | – | – | · | ·
Cc1c(Cl)cn2c(=O)cc(CNc3cc(Cl)cc(Cl)c3)nc2c1Cl | – | – | – | – | · | ·
COc1cccc(CN2CCN(Cc3ccco3)CC2)c1 | 76.1 | – | – | – | – | –
N#C/C(=C\c1ccc(OCC(N)=O)cc1)C(=O)Nc1ccc(Cl)cc1[N+](=O)[O-] | – | – | – | – | · | ·
Nc1ncc(-c2cccnc2)nc1NCCCN1CCOCC1 | – | – | – | – | · | ·
O=C(O)C1CCN(C2CCN(Cc3ccccc3)CC2)CC1 | 75 | – | – | – | – | –
Clc1ccc(N2CCN(Cc3cccnc3)CC2)cc1 | 52 | – | – | – | – | –
CCCCCN1C(=O)C(=O)c2ccccc21 | – | – | – | – | · | ·
CCN(CC)c1nc(NCc2ccccc2)nc(NC2CCN(Cc3ccccc3)CC2)n1 | – | – | – | – | · | ·
Cn1cnnc1SCc1ccccc1Cl | – | – | – | – | · | ·
CCN1CCN(C(C)C(=O)NC(c2ccccc2)c2ccccc2)CC1 (centres undefined) | 61 | – | – | – | – | –
Ic1ccc(OCCN2CCNCC2)cc1 | 63 | – | – | – | – | –
CCN1CCN(CCCOc2ccc(C)cc2I)CC1 | 57 | – | – | – | – | –
COc1cc(CNCC(C)C)cc(Cl)c1OC | – | – | – | – | · | ·
O=S(=O)(Nc1ncccn1)c1ccc(-n2cccc2)cc1 | – | – | – | – | · | ·
CCN(CC)CCN(C)Cc1c(F)cccc1Cl | 56 | – | – | – | – | –
CC1(c2cc(C(F)(F)F)n3nc(C(=O)N4CCC(c5ccncc5)CC4)cc3n2)CC1 | 55.9 | – | – | – | – | –
CC(C)(C)c1ccc(C(=O)OCC(=O)c2ccccc2)cc1 | – | – | – | – | · | ·
CN(C)C1N(C(=O)c2ccccc2Br)N=C2c3ccccc3S(=O)(=O)N21 (centres undefined) | – | – | – | – | · | ·
NC(=O)C1CCN(c2csc3ccccc3c2=O)CC1 | – | – | – | – | · | ·
O=C(CNCCN1CCOCC1)Nc1sc2c(c1C(=O)c1ccccc1)CCCC2 | 74.5 | – | – | – | – | –
OCCOCCN1CCN(Cc2ccc(F)c(Br)c2)CC1 | 80.9 | – | – | – | – | –
SMILES | MITF inh | GPR151 ag | TEAD-YAP inh | FBW7 act | MITF inh conf | AS interf ctr | others
COCCOC(=O)c1[nH]c2c(c1C)C(=O)CC(c1ccc(Cl)cc1)C2 (centres undefined) | – | – | – | – | · | ·
COc1ccc(-n2nc3c(c2NC(=O)c2ccccc2OC)CSC3)cc1 | – | – | – | – | · | ·
O=C(/C=C/c1ccc(F)cc1)N1CCN(Cc2ccccc2)CC1 | – | – | – | – | · | ·
COc1ccccc1C(=O)Nc1cc2ccc(OC(C)=O)cc2oc1=O | – | – | – | – | · | ·
O=C(Nc1ccccc1)c1ccc2nc(-c3cccs3)sc2c1 | – | – | – | – | · | ·
Cc1csc(/C(C#N)=C/c2ccccc2C(F)(F)F)n1 | – | – | – | – | · | ·
CC(C)C(C)NC(=O)CSc1nnc(NCc2ccccc2)s1 (centres undefined) | 53.1 | – | – | – | – | –
O=C(Nc1ccccc1Cl)c1ccc([N+](=O)[O-])cc1Cl | – | – | – | – | · | ·
COc1ccc(C(=O)Nc2cc(C(=O)N(C)Cc3ccccc3)ccc2N2CC3CC(C2)c2cccc(=O)n2C3)cc1 (centres undefined) | 87 | – | – | – | – | –
Clc1ccccc1CN1CCN(Cc2cccnc2)CC1 | 83 | – | – | – | – | –
O=C(C1CCN(Cc2ccccc2)CC1)N1CCN(C/C=C/c2ccccc2)CC1 | 60 | – | – | – | – | –
CCOc1ccc(C2C3=C(CCCC3=O)Nc3ncnn32)cc1OC (centres undefined) | – | – | – | – | · | ·
COc1ccc(OC)c(CNCc2ccc3c(c2)OCO3)c1 | – | – | – | – | · | ·
CN(N)c1snnc1-c1ccccc1 | – | – | – | – | · | ·
CCc1ccc(CN2CCC(C(=O)N3CCCC3)CC2)cc1 | 58 | – | – | – | – | –
COc1ccccc1C(=O)NC(=O)CSc1cccc[n+]1[O-] | – | – | – | – | · | ·
COc1ccc(C(=O)Nc2ccccc2)cc1S(=O)(=O)Nc1cc(C)on1 | 69 | – | – | – | – | –
C(=N\Nc1nn[nH]n1)/c1ccc2c(c1)OCO2 | – | – | – | – | · | ·
Cc1cc(N)ccc1NC(=O)CN1CCCC1 | 67 | – | – | – | – | –
CCOc1ccc(NC(=O)CSc2nnc(-c3ccncc3)n2CCCN(C)C)cc1 | 53 | – | – | – | – | –
COC(=O)C1=C(NC(=O)c2ccc(S(=O)(=O)N3CCCC3)cc2)CCS1 | – | – | – | – | · | ·
CC(=O)NCC(=O)OCC(=O)c1ccc(Oc2ccc([N+](=O)[O-])cc2)cc1 | – | – | – | – | · | ·
CCN(CC)c1nc(NCCOc2ccccc2)nc(Nc2cccc(N(C)C)c2)n1 | 61 | – | – | – | – | –
CCCS(=O)(=O)N1CCN(Cc2nc3ccc(OC)cc3[nH]2)CC1 | 66 | – | – | – | – | –
Cc1ccc(C(=O)/C=C/c2ccc(Br)o2)o1 | 67 | – | – | – | – | –
SMILES | MITF inh | GPR151 ag | TEAD-YAP inh | FBW7 act | MITF inh conf | AS interf ctr | others
Cc1nn(C(=O)C2CCCN2S(=O)(=O)c2ccc(Cl)cc2)c(C)c1Sc1ccc([N+](=O)[O-])cc1 (centres undefined) | 67 | – | – | – | – | –
CC1=C(C(=O)OC(C)C)C(c2cc(Br)ccc2F)C2=C(CC(c3cccs3)CC2=O)N1 (centres undefined) | – | – | – | – | · | ·
CN(C)CCCNCC(=O)c1c(-c2ccccc2)n(C)c2ccccc12 | 51 | – | – | – | – | –
O=C1CCCc2c1cc(C(=O)Nc1ccccc1Br)c(=O)n2-c1ccccc1 | – | – | – | – | · | ·
O=C(N1CCOCC1)N1CCC(c2ncncc2-c2ccncc2)CC1 | – | – | – | – | · | ·
c1ccc(CN2CCN(Cc3ccc4c(c3)OCO4)CC2)nc1 | 63 | – | – | – | – | –
CCN(CC(=O)Nc1cccc(OC)c1)Cc1cc(=O)oc2cc(NC(C)=O)ccc12 | 53.8 | – | – | – | – | –
Clc1nc(Sc2ccccc2)nc(Sc2ccccc2)n1 | – | – | – | – | · | ·
CCOc1ccc(/C=C2\SC(=S)N(CCC(=O)O)C2=O)cc1 | – | – | – | – | · | ·
